Test results: PubChem BioAssay (EPA / NIEHS)
Inconclusive results are not listed. Calls of active or inactive are those of the source. Rule for the calls: active = hit-call score of the fitted dose curve at least 0.9, where 1 is the maximum; inconclusive = response in the unintended direction; inactive = score below 0.9.

Columns and labels:
[1] = biological target: human Rho Associated Coiled-coil Containing Protein Kinase 1 (ROCK1), ROCK1 (gene 6093) (UniProt Q13464); test: NVS_ENZ_hROCK1: NovaScreen (NVS) Enzymatic Assay for human Rho Associated Coiled-coil Containing Protein Kinase 1 (ROCK1) (AID 2283214)
Sequence of human Rho Associated Coiled-coil Containing Protein Kinase 1 (ROCK1), ROCK1 (gene 6093) (Q13464 whole entry, looked up): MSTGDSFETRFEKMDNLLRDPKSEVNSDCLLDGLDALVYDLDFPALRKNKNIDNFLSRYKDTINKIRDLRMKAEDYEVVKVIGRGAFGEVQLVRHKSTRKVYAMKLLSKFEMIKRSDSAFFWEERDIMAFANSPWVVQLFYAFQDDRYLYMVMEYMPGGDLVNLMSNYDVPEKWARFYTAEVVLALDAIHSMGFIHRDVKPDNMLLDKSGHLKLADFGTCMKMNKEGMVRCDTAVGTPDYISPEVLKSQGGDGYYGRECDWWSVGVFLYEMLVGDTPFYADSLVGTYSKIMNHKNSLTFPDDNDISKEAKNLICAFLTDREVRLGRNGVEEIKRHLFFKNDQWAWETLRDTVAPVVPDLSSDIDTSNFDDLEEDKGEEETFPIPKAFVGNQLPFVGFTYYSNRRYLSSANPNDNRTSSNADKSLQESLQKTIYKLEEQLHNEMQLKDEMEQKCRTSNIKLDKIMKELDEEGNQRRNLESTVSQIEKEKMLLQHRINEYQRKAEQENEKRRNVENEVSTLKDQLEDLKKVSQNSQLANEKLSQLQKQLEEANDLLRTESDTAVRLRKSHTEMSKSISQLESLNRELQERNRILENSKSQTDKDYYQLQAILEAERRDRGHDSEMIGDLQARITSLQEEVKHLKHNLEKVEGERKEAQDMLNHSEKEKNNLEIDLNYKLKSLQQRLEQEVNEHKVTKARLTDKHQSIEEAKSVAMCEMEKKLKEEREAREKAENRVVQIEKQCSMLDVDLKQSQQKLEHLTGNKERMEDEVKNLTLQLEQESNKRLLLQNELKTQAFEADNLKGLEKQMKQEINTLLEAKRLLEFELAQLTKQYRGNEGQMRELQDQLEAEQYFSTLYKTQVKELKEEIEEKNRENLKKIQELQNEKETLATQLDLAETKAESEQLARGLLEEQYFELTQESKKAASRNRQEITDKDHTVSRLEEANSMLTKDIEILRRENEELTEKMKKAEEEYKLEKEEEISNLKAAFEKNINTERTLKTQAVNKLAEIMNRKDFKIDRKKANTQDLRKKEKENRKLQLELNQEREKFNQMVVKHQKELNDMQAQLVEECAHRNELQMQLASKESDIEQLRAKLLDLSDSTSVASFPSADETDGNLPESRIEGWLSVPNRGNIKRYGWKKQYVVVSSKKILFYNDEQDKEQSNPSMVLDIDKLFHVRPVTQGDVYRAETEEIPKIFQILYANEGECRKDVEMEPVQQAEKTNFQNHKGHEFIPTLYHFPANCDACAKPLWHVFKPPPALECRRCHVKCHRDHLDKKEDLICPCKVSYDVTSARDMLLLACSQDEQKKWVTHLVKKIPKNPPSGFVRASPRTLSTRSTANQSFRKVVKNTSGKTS
Outline: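 Cell-free recombinant human ROCK1 activity assay; fluorescent substrate and product separated by electrophoretic mobility shift, read 1 h after dosing. Screened in duplicate at 25 uM; loss of signal versus DMSO baseline scored as inhibition.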

[2] = biological target: human Sirtuin 1 (SIRT1), SIRT1 (gene 23411) (UniProt Q96EB6); test: NVS_ENZ_hSIRT1: NovaScreen (NVS) Enzymatic Assay for human Sirtuin 1 (SIRT1) (AID 2283219)
Sequence of human Sirtuin 1 (SIRT1), SIRT1 (gene 23411) (Q96EB6 whole entry, looked up): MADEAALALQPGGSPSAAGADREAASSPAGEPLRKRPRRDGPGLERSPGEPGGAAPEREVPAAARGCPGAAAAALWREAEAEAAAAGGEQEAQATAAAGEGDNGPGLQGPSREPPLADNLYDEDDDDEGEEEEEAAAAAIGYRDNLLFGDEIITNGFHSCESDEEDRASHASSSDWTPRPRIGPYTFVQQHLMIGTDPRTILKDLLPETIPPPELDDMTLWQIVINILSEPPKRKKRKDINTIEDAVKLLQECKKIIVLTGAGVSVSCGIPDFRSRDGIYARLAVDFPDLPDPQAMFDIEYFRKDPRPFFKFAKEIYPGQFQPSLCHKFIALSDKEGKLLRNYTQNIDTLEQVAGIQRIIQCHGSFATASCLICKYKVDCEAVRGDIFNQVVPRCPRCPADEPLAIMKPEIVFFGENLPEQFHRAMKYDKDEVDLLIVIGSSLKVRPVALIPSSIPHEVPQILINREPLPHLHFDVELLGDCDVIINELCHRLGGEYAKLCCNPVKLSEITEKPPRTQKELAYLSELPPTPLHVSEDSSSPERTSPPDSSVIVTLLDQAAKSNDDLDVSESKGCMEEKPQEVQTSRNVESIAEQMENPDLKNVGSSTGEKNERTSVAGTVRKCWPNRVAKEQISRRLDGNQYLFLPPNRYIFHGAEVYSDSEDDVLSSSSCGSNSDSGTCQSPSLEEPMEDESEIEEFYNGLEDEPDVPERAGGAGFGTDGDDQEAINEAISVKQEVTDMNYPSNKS
Outline: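 Cell-free recombinant SIRT1 with a fluorescent substrate; substrate and product separated by electrophoretic mobility shift and read by fluorescence intensity, 1 h after dosing. Primary screen at 25 uM in duplicate; hits re-run in concentration-response up to 50 uM, relative to DMSO.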

[3] = biological target: human Sirtuin 2 (SIRT2), SIRT2 (gene 22933) (UniProt Q8IXJ6); test: NVS_ENZ_hSIRT2: NovaScreen (NVS) Enzymatic Assay for human Sirtuin 2 (SIRT2) (AID 2283217)
Sequence of human Sirtuin 2 (SIRT2), SIRT2 (gene 22933) (Q8IXJ6 whole entry, looked up): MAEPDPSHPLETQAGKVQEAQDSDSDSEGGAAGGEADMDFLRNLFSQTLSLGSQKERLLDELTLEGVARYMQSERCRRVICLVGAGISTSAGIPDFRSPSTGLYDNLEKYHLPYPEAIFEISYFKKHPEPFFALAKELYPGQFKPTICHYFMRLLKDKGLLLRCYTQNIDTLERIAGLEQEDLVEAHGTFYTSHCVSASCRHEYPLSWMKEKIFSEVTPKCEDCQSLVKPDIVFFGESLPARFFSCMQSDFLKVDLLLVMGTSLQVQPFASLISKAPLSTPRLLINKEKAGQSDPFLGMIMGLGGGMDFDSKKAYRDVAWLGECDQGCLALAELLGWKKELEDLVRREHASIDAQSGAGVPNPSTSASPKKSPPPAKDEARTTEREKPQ
Outline: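 Cell-free recombinant human SIRT2, fluorescent substrate with product separated by electrophoretic mobility shift, 1 hr. Screened in duplicate at 25 uM; hits rerun singly in concentration-response up to 50 uM, relative to DMSO.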

[4] = biological target: human Protein Tyrosine Phosphatase Non-receptor Type 9 (PTPN9), PTPN9 (gene 5780) (UniProt P43378); test: NVS_ENZ_hPTPN9: NovaScreen (NVS) Enzymatic Assay for human Protein Tyrosine Phosphatase Non-receptor Type 9 (PTPN9) (AID 2283209)
Outline: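 Sf9-expressed enzyme in a cell-free assay, fluorescence read 1.33 h after dosing with mobility-shift separation of substrate and product. Tested at 25 uM in duplicate, then up to 50 uM; signal loss versus DMSO.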

[5] = biological target: human Tropomyosin Receptor Kinase A (TRKA), NTRK1 (gene 4914) (UniProt P04629); test: NVS_ENZ_hTrkA: NovaScreen (NVS) Enzymatic Assay for human Tropomyosin Receptor Kinase A (TRKA) (AID 2283224)
Outline: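 Recombinant human TrkA activity read after 1 h by fluorescence with electrophoretic mobility shift separating substrate and product. Primary screen in duplicate at 25 uM; actives were rerun in concentration-response up to 50 uM. Loss of signal versus DMSO.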

[6] = biological target: human Sirtuin 3 (SIRT3), SIRT3 (gene 23410) (UniProt Q9NTG7); test: NVS_ENZ_hSIRT3: NovaScreen (NVS) Enzymatic Assay for human Sirtuin 3 (SIRT3) (AID 2283222)
Sequence of human Sirtuin 3 (SIRT3), SIRT3 (gene 23410) (Q9NTG7 whole entry, looked up): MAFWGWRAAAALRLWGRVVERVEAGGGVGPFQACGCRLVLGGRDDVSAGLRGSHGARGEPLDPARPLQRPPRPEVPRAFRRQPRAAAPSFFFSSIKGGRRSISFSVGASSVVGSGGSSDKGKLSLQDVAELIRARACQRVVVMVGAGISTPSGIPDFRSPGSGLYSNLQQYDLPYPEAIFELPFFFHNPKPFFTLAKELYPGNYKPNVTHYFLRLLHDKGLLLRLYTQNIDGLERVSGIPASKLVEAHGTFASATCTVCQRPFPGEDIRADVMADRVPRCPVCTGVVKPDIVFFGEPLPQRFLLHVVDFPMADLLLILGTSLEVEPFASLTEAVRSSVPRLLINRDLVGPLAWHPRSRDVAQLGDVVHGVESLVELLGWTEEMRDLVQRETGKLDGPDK
Outline: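 Cell-free enzyme assay with recombinant protein and fluorescent substrate, product separated by electrophoretic mobility shift; read 1 hour after dosing. Screened in duplicate at 25 uM, then singleton concentration-response up to 50 uM; loss of signal versus DMSO.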

[7] = biological target: human Protein Tyrosine Phosphatase Non-receptor Type 6 (PTPN6), PTPN6 (gene 5777) (UniProt P29350); test: NVS_ENZ_hPTPN6: NovaScreen (NVS) Enzymatic Assay for human Protein Tyrosine Phosphatase Non-receptor Type 6 (PTPN6) (AID 2283210)
Sequence of human Protein Tyrosine Phosphatase Non-receptor Type 6 (PTPN6), PTPN6 (gene 5777) (P29350 whole entry, looked up): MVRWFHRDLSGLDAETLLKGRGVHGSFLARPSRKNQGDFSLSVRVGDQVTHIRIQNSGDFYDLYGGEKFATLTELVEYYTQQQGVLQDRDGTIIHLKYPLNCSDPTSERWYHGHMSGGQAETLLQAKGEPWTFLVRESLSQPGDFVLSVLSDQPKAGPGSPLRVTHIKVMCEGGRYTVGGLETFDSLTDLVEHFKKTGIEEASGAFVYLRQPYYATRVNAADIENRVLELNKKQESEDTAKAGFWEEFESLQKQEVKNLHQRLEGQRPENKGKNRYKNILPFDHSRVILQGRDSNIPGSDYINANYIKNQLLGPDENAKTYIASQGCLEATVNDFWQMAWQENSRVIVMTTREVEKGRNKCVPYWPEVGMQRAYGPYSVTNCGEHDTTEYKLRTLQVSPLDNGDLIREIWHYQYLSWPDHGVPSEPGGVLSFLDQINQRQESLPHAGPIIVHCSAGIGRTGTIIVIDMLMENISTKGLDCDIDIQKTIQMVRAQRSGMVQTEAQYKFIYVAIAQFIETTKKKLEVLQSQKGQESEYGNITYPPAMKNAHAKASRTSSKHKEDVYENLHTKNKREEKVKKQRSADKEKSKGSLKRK
Outline: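 Cell-free assay with recombinant PTPN6 expressed in SF9 cells, fluorescent substrate, product separated from substrate by electrophoretic mobility shift; read 1.33 hours after dosing. Primary screen in duplicate at 25 uM, actives retested in concentration series; DMSO baseline.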

[8] = biological target: human Protein Tyrosine Phosphatase Receptor Type M (PTPRM), PTPRM (gene 5797) (UniProt P28827); test: NVS_ENZ_hPTPRM: NovaScreen (NVS) Enzymatic Assay for human Protein Tyrosine Phosphatase Receptor Type M (PTPRM) (AID 2283215)
Sequence of human Protein Tyrosine Phosphatase Receptor Type M (PTPRM), PTPRM (gene 5797) (P28827 whole entry, looked up): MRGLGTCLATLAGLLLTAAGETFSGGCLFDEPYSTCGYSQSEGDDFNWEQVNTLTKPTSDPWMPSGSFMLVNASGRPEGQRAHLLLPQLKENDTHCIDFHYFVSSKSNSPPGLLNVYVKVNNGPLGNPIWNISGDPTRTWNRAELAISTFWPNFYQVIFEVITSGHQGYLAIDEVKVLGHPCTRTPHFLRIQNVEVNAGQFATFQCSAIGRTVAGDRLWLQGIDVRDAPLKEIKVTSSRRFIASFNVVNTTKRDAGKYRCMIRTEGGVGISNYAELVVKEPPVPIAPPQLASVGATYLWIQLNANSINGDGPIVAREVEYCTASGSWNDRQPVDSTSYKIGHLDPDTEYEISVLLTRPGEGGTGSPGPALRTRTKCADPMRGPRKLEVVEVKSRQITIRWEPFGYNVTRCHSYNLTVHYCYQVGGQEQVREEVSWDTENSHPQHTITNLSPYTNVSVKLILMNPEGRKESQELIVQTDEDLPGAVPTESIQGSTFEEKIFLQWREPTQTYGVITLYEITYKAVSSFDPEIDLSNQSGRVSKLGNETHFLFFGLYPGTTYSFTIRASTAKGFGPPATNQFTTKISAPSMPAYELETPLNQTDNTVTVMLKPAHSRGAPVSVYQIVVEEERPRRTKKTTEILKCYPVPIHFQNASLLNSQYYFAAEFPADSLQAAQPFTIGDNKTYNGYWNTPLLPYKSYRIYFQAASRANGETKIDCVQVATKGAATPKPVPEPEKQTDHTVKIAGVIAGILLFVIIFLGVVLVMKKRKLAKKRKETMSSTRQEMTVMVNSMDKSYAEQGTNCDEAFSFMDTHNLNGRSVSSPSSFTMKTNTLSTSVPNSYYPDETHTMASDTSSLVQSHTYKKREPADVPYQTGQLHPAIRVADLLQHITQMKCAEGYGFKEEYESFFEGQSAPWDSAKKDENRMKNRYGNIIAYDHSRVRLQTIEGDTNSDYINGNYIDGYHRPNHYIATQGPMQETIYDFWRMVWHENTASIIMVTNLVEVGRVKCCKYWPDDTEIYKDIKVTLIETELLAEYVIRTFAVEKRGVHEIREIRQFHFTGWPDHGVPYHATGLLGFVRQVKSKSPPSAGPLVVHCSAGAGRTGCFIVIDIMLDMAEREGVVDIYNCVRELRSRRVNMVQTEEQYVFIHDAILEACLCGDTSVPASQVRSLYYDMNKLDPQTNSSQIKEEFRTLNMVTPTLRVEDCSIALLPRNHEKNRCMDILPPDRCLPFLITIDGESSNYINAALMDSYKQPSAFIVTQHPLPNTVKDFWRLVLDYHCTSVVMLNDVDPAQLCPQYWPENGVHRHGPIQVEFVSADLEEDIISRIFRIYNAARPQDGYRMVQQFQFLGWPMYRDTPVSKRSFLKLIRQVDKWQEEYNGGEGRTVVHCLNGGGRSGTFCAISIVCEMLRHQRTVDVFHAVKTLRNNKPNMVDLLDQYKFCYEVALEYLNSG
Outline: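 Cell-free recombinant PTPRM with fluorogenic substrate; product separated from substrate by electrophoretic mobility shift and read by fluorescence, 1.33 h after dosing. Primary screen single concentration (25 uM) in duplicate; actives retested in concentration series; loss of signal versus DMSO.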

[9] = biological target: Tyrosine-protein phosphatase non-receptor type 14 (Homo sapiens) (UniProt Q15678); test: NVS_ENZ_hPTPN14: NovaScreen (NVS) Enzymatic Assay for human Protein Tyrosine Phosphatase Non-receptor Type 14 (PTPN14) (AID 2283206)
Outline: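 Cell-free recombinant human PTPN14 with fluorescent substrate, read 0.5 h after dosing by fluorescence and electrophoretic mobility shift separating substrate from product. Primary screen at 25 uM in duplicate; hits run to 50 uM maximum; loss of signal versus DMSO.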

[10] = biological target: human Protein Tyrosine Phosphatase Receptor Type B (PTPRB), PTPRB (gene 5787) (UniProt P23467); test: NVS_ENZ_hPTPRB: NovaScreen (NVS) Enzymatic Assay for human Protein Tyrosine Phosphatase Receptor Type B (PTPRB) (AID 2283211)
Outline: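 Recombinant human PTPRB with a fluorescent substrate, product separated by electrophoretic mobility shift; read 1 h after dosing. Primary screen in duplicate at 25 uM; actives then retested in concentration series; loss of signal versus DMSO.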

[11] = biological target: sheep Cyclooxygenase-2 (Cox2), PTGS2 (gene 443460) (UniProt P79208); test: NVS_ENZ_oCOX2: NovaScreen (NVS) Enzymatic Assay for sheep Cyclooxygenase-2 (Cox2) (AID 2283231)
Outline: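 Colorimetric absorbance read-out of COX activity, taken 0.66 hour post-dosing, using native protein from sheep placenta. Single-concentration duplicate screen (25 uM), then singleton concentration-response up to 50 uM for actives.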

[12] = biological target: human Protein Tyrosine Phosphatase Receptor Type F (PTPRF), PTPRF (gene 5792) (UniProt P10586); test: NVS_ENZ_hPTPRF: NovaScreen (NVS) Enzymatic Assay for human Protein Tyrosine Phosphatase Receptor Type F (PTPRF) (AID 2283213)
Outline: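 Cell-free fluorescence enzyme assay with recombinant protein and substrate; product separated by electrophoretic mobility shift. Read 1 h after dosing, single 25 uM duplicate screen, then concentration-response up to 50 uM; loss of signal vs DMSO.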

[13] = biological target: human Vascular Endothelial Growth Factor Receptor 1 (VEGFR1), FLT1 (gene 2321) (UniProt P17948); test: NVS_ENZ_hVEGFR1: NovaScreen (NVS) Enzymatic Assay for human Vascular Endothelial Growth Factor Receptor 1 (VEGFR1) (AID 2283226)
Outline: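 Cell-free assay of recombinant human VEGFR1 kinase with substrate, measured 1 h after dosing; fluorescence with electrophoretic mobility-shift separation of substrate and product, referenced to DMSO; primary screen at 25 uM in duplicate, actives then run in concentration series.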

[14] = biological target: rabbit Imidazoline 2 Central (I2C), CKB (gene 100009085) (UniProt P00567); test: NVS_ENZ_rabI2C: NovaScreen (NVS) Enzymatic Assay for rabbit Imidazoline 2 Central (I2C) (AID 2283228)
Outline: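 Rabbit brain membranes, cell-free; readout by filter-based scintillation counting 1.5 hours after dosing, loss of signal vs DMSO. Initial duplicate test at 25 uM, then concentration-response with 50 uM top concentration.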

[15] = biological target: human Vascular Endothelial Growth Factor Receptor 2 (VEGFR2), KDR (gene 3791) (UniProt P35968); test: NVS_ENZ_hVEGFR2: NovaScreen (NVS) Enzymatic Assay for human Vascular Endothelial Growth Factor Receptor 2 (VEGFR2) (AID 2283230)
Outline: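 Cell-free recombinant VEGFR2 kinase, fluorescent substrate with electrophoretic mobility-shift separation; read 1 h after dosing. Screened at 25 uM in duplicate, hits to concentration-response up to 50 uM; loss-of-signal versus DMSO.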

[16] = biological target: human Vascular Endothelial Growth Factor Receptor 3 (VEGFR3), FLT4 (gene 2324) (UniProt P35916); test: NVS_ENZ_hVEGFR3: NovaScreen (NVS) Enzymatic Assay for human Vascular Endothelial Growth Factor Receptor 3 (VEGFR3) (AID 2283229)
Outline: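 Cell-free recombinant VEGFR3 kinase reaction with fluorescent substrate, read 1 h after dosing by electrophoretic mobility shift separation of substrate and product. Single-concentration duplicate screen at 25 uM, then concentration-response up to 50 uM; loss of activity versus DMSO.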

## N[C@@H](Cc1c[nH]c2ccccc12)C(=O)O
[1]
  outcome: inactive
[2]
  outcome: inactive

## CC(C)c1cccc(C(C)C)c1
[1]
  outcome: inactive

## CC1=C(C)S(=O)(=O)CCS1(=O)=O
[2]
  outcome: inactive

## C=CCc1ccc(OC)c(OC)c1
[3]
  outcome: inactive

## O=C(O)CC(O)(CC(=O)O)C(=O)O
[4]
  outcome: inactive
[5]
  outcome: inactive

## O=C(N[C@@H](c1ccccc1)[C@@H]1CCCCN1)c1cccc(C(F)(F)F)c1Cl
[1]
  outcome: inactive
[3]
  outcome: inactive
[6]
  outcome: inactive

## c1ccc2occc2c1
[7]
  outcome: inactive

## CC(COCC(C)OC(=O)c1ccccc1)OC(=O)c1ccccc1 (centres undefined)
[7]
  outcome: inactive

## COC(=O)CCC(=O)OC
[2]
  outcome: inactive
[6]
  outcome: inactive

## Cc1cc(SC2=C(O)C[C@@](CCc3ccc(N)cc3)(C(C)C)OC2=O)c(C(C)(C)C)cc1CO
[2]
  outcome: inactive

## CCCCCCC(C=O)=Cc1ccccc1
[7]
  outcome: inactive

## CCCCOC(=O)CCCCC(=O)OCCCC
[8]
  outcome: inactive

## CC(C)OC(=O)C(C)(C)Oc1ccc(C(=O)c2ccc(Cl)cc2)cc1
[6]
  AC50: 8.69 µM (active)

## CC(C)NCC(O)c1ccc(O)c(O)c1 (centres undefined)
[9]
  outcome: inactive

## CCCCC(CC)CO (centres undefined)
[10]
  outcome: inactive

## COc1ccc(C(=O)Nc2nc3ccccc3c(NCc3ccccc3)c2C#N)cc1
[7]
  outcome: inactive
[11]
  AC50: 13.7 µM (active)

## COc1ccc(OC(F)(F)F)cc1CN[C@H]1CCCN[C@H]1c1ccccc1
[9]
  outcome: inactive
[12]
  outcome: inactive
[8]
  outcome: inactive
[13]
  outcome: inactive
[14]
  AC50: 15 µM (active)
[15]
  outcome: inactive

## CCN(CC)CCOc1ccc(C(=C(Cl)c2ccccc2)c2ccccc2)cc1
[3]
  AC50: 21 µM (active)
[6]
  outcome: inactive
[5]
  outcome: inactive
[14]
  AC50: 9.71 µM (active)

## O=C1NC(=O)C(c2ccccc2)(c2ccccc2)N1
[8]
  outcome: inactive
[6]
  outcome: inactive
[13]
  outcome: inactive

## CN(C)C(=O)NC1(c2ccccc2)CCN(CCC[C@]2(c3ccc(Cl)c(Cl)c3)CCCN(C(=O)c3ccccc3)C2)CC1
[12]
  outcome: inactive
[1]
  outcome: inactive
[3]
  AC50: 1.69 µM (active)
[15]
  outcome: inactive
[11]
  AC50: 4.73 µM (active)

## CN(C)C(=O)NC1(c2ccccc2)CCN(CC[C@@]2(c3ccc(F)c(F)c3)CN(C(=O)c3ccccc3)CCO2)CC1
[7]
  outcome: inactive
[13]
  outcome: inactive
[14]
  outcome: inactive
[15]
  outcome: inactive

## CC(C)(O)c1ccc(CNC(=O)c2cccnc2Oc2ccc(F)cc2)cc1
[2]
  outcome: inactive
[14]
  outcome: inactive

## O=C(Oc1ccccc1)c1cccc(C(=O)Oc2ccccc2)c1
[4]
  outcome: inactive
[1]
  outcome: inactive
[2]
  outcome: inactive

## Cc1occc(=O)c1O
[3]
  outcome: inactive
[15]
  outcome: inactive
[11]
  AC50: 17.6 µM (active)

## O=C(O)c1[nH]n(-c2ccc(S(=O)(=O)O)cc2)c(=O)c1N=Nc1ccc(S(=O)(=O)O)cc1
[16]
  outcome: inactive

## CCCCCCCCCCCCCCCCO
[16]
  AC50: 46.6 µM (active)
